Out of some 300,000 compounds screened, about 1,500 (0.5%) were called active.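 How the source made its calls: active means inhibition above the mean of all tested compounds plus 3 SD, set per screening campaign (cut at about 17% in these data); inactive means the rest.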 The list comes from a sample in which actives are over-represented; it also holds similar structures and randomly drawn compounds.
system: cathepsin L1 (Fasciola hepatica); experiment: CTSL1 protease inhibition, fluke enzyme – biochemical, QFRET, fluorogenic peptide substrate, counter-screen for PFM18AAP inhibitor project, primary screen (AID 1906);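 further: 0% = plate median of test compound wells and 100% = 1 µM Z-Phe-Ala-diazomethylketone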; conditions: recombinant F. hepatica cathepsin L1, Z-Leu-Arg-MCA fluorescence; at 5.96 µM; hits give high values

Compound	inhibition
CCc1ccccc1NC(=O)CSc1nnc([C@@H](NC(=O)OC(C)(C)C)C(C)C)o1	25.9% (active)
CCOc1cc(C2/C(=C(/O)c3ccc(S(=O)(=O)N4CCCCC4)cc3)C(=O)C(=O)N2CCOC)ccc1O (centres undefined)	2.14% (inactive)
O=C1OC(NC(=O)c2ccccc2)C(N2CCOCC2)=C1Cl (centres undefined)	5.28% (inactive)
O=C(O)CC(c1ccccc1F)N1Cc2ccccc2C1=O (centres undefined)	0.38% (inactive)
COC(=O)N(NC(=O)C(O)(C(C)C)C(C)C)c1ccccc1	-0.72% (inactive)
Cc1cc(C(=O)OC(C)C(=O)NC2CCCCC2C)c(C)o1 (centres undefined)	1.05% (inactive)
CC(Oc1ccc(F)cc1)C(=O)Nc1ccccc1C(=O)NC1CC1 (centres undefined)	-1.06% (inactive)
CCc1noc(C)c1C(=O)N1CCCC(N2CCN(c3ccc(F)cc3)CC2)C1 (centres undefined)	-0.72% (inactive)
CC(=O)c1cc(C#N)c(N2CC(C)OC(C)C2)nc1C (centres undefined)	20% (active)
CCN(Cc1ccccc1)C(=O)Cc1ccc(OC)c(S(=O)(=O)N2CCOCC2)c1	-0.92% (inactive)
CS(=O)(=O)n1nc(-c2ccccc2)nc1NCc1ccco1	0.56% (inactive)
CCn1c(SCC(=O)NC2=NCCS2)nnc1C(C)NC(=O)c1ccccc1F (centres undefined)	-7.21% (inactive)
C=CCn1c(=S)[nH]c2scc(-c3ccco3)c2c1=O	-1.34% (inactive)
Cc1cc(C)cc(OCc2nnc(SCC(=O)Nc3ccccc3)o2)c1	2.58% (inactive)
COCCn1c(N)c(N(Cc2ccccc2)C(=O)C2CCCCC2)c(=O)[nH]c1=O	3.45% (inactive)
O=C(CSC1CC(=O)N(CCc2ccccc2)C1=O)Nc1ccc(Cl)cc1 (centres undefined)	-0.89% (inactive)
COC(C[C@@H]1O[C@@H]1C(=O)[C@@H](C)OCc1ccccc1)OC	9.96% (inactive)
CC(N=Cc1nc(-c2ccccc2)oc1O)c1ccccc1 (centres undefined)	1.73% (inactive)
CCC1Oc2ccccc2N(CC(=O)NCCCN2CCN(CC)CC2)C1=O (centres undefined)	1.49% (inactive)
Cc1cccc(-n2c(C)cc(/C=N/NC(N)=S)c2C)c1	35.5% (active)
CS(=O)(=O)c1ccc(Cl)c(NC(=O)COC(=O)c2ncc(Cl)c(Cl)c2Cl)c1	-5.36% (inactive)
CC1(C)CC(=O)C/C(=N\NC(=O)c2cccs2)C1	-1.64% (inactive)
COc1cc(OC)c(C2=NOC(C(=O)Nc3c(C)n(C)n(-c4ccccc4)c3=O)C2)cc1Cl (centres undefined)	4.46% (inactive)
CC(=O)N(C1=C(Cl)C(=O)c2ccccc2C1=O)c1ccc(C(=O)O)cc1	41.1% (active)
COCCN(C(=O)C(C)C)c1nnc(-c2ccc(C(C)(C)C)cc2)s1	3.51% (inactive)
Cc1ccc(O/C=C2\OC(=O)c3ccccc32)cc1	2.38% (inactive)
Cc1ccc(CNC(=O)Cn2cnc(S(=O)(=O)N3CCCCC3)c2)o1	17.4% (active)
O=C(OCN1C(=O)c2ccccc2C1=O)/C(=C\c1ccco1)NC(=O)c1ccccc1	83.3% (active)
Cc1sc(NC(=S)NC(=O)c2cccs2)nc1-c1ccc(CC(C)C)cc1	-0.85% (inactive)

From PubChem BioAssay AID1906 (The Scripps Research Institute Molecular Screening Center, 2009)
